Experimental findings from PubChem BioAssay AID1159524 (National Center for Advancing Translational Sciences (NCATS), 2015) are described below.

Molecules are shown by their SMILES. Among all 410,000 compounds or so, about 5,100 (1.2%) were called active. A call without a number means that no potency is given here. Inconclusive results (about 8%) are left out. Many of the other results were omitted from the sample, so actives are more common in it than they were. Values without a mark were called inactive. The call rests on the fitted dose curve; tested in HEK293T cells.
Potency means the concentration at half of the fitted maximal effect.

A short description of this experiment: High Throughput Screening for Foot and Mouth Disease Virus Antivirals. Further: nearly all actives have a fitted effect of over 45% in size. The note with it: FMDV antiviral cell-based qHTS; series mostly up to 57.9 µM. A general note: In qHTS, concentration-response curves come from the screen itself.
For the compound `Cc1c(O)cc(O)c2c(=O)c(-c3ccc(O)cc3)coc12`, the Potency result is “inactive”. For `CC(=O)Oc1c2c(c3c(c1CC=C(C)C)O[C@@]14C(=CC5CC1C(C)(C)OC4(C/C=C(\C)C(=O)O)C5=O)C3=O)OC(C)(CCC=C(C)C)C=C2` (some centres undefined), the Potency is 20 µM (active). Turning to `Cc1ccc(S(=O)(=O)n2nc(-c3ccc(Cl)cc3)nc2NCc2ccccc2)cc1`, the Potency result was “inactive”. For `COc1ccc(CCNC2=C(Cl)C(=O)N(Cc3ccccc3)C2=O)cc1OC`, the Potency is 25.1 µM (active). On to `Cc1ccccc1-c1nc(N(C)Cc2ccco2)c2ccccc2n1`, for which the Potency entry is “inactive”. In the case of `c1cnc(NC2C3CC4CC(C3)CC2C4)nc1` (centres undefined), the Potency result was “inactive”.

For `O=S1(=O)CCC(NC(=S)SCc2ccccc2Br)C1` (centres undefined), the Potency was 15.8 µM (active). For the compound `O=C1CCN(Cc2ccc(-c3ccccc3)cc2)CCN1Cc1ccccn1`, the Potency result was “inactive”.

On to `CC(CCC(=O)O)C1CCC2C3C(O)C[C@@H]4CC(O)CC[C@@]4(C)C3CC[C@@]12C` (some centres undefined), for which the Potency result is “inactive”.

On to `Cc1ccnc(NS(=O)(=O)c2ccc(NC(=O)c3ccc(S(=O)(=O)N4CCOCC4)cc3)cc2)n1`, for which the Potency entry is “inactive”. Still for that read-out and setting: in the case of `COc1ccc(CCNC(=O)c2ccc3c(c2)nc(C)n3-c2ccc(Br)cc2)cc1OC` it was “inactive”. Still for that read-out and setting: in the case of `CC1=C/C(=N\OS(=O)(=O)c2ccccc2)C=CC1=O` it was 15.8 µM (active); in that of `CC(C)c1cnc(NC(=O)Cc2ccccc2)s1`, “inactive”. Still for that read-out and setting: in the case of `CC(C)=CCC/C(C)=C/CC/C(C)=C/CC/C(C)=C/CO` it was “inactive”. For `Nc1nnc(SCC(=O)Nc2ccc3nc(SCC(=O)Nc4ccccc4)sc3c2)s1`, the Potency is 20 µM (active). Regarding `CC(C)C1=CC2=CC[C@H]3[C@](C)(C(=O)O)CCC[C@]3(C)C2CC1` (some centres undefined), the Potency entry is “inactive”. Regarding `OC[C@@H]1CN(Cc2ccc(-c3ccccc3)cc2)C[C@H](n2cnc3c(NC4CCCC4)ncnc32)O1`, the Potency was 15.8 µM (active). On the same count and under the same terms, in the case of `Cc1cc(S(=O)(=O)N2CCOCC2)ccc1OCC(=O)N1CCOCC1` it was “inactive”; in that of `COCCn1c(=O)c(-c2cccc(F)c2)nc2cncnc21`, “inactive”. Still for that read-out and setting: with `COc1ccc(CCNC(=O)c2ccc(CS(=O)(=O)c3ccc(Br)cc3)o2)cc1OC` the figure was 31.6 µM (active); with `COc1ccc(-c2nn(C)c(=O)c3ccccc23)cc1CNC(=O)C1CCCCC1`, “inactive”; with `CC1(C(=O)O)CCN1C(=O)/C=C/c1ccccc1` (centres undefined), “inactive”.

As to `CCN(CC)S(=O)(=O)c1ccc(N(C)Cc2cccc(OC)c2OC)nc1`, the Potency is 20 µM (active).

Turning to `COc1ccc(OC)c(NC(=O)c2ccc3c(c2)C(=O)N(c2ccc(OC(C)=O)cc2)C3=O)c1`, the Potency entry is “inactive”. Take `Nc1nc2[nH]c(=O)c(=O)[nH]c2c(=O)[nH]1`: the Potency result is “inactive”.

In the case of `CN(c1ccc2nc3ccccc3c(=O)n2n1)C1CCCCC1`, the Potency was 20 µM (active). Regarding `Cc1ccc(S(=O)(=O)c2c(Nc3cccc(Cl)c3)sc(C(=O)c3ccc4c(c3)OCO4)c2N)cc1`, the Potency entry is “inactive”. As for `CC(=O)OCC(=O)[C@@]1(O)CCC2C3CCC4=CC(=O)CC[C@@]4(C)[C@]3(F)C(O)C[C@]21C` (some centres undefined), the Potency entry was “inactive”.

For the compound `Cc1ccc(CSc2nc3[nH]ncc3c(=O)[nH]2)cc1`, the Potency entry is “inactive”. With `Cc1cccc(-n2ncc(C(=O)N3CCc4ccccc4C3)c2C2CCN(C(=O)OC(C)(C)C)CC2)c1`, the Potency is 2 µM (active). For the compound `CN1CCCC1CCO[C@@](C)(c1ccccc1)c1ccc(Cl)cc1` (some centres undefined), the Potency result is “inactive”.

`CCCCC/C=C\C/C=C\C/C=C\CCCCCCC(=O)NCCO`: the activity change, negative = inhibition was -10.3% [at 6.7 µM].

As for `COc1ccc(-c2nn3c(=O)cc(CN4CCN(C(=O)c5ccc(OC)c(OC)c5)CC4)nc3s2)cc1`, the Potency entry is “inactive”.

For `CCCCC/C=C\C/C=C\C/C=C\C=C\[C@H](CCCC(=O)O)OO`, the activity change, negative = inhibition is -15.4% [at 0.463 µM].

Take `Cc1ccc(C)c(OCCC(=O)Nc2cccc(S(=O)(=O)N3CCCC3)c2)c1`: the Potency result is “inactive”. Take `CCn1c2ccccc2c2cc(CN3CCN(Cc4cccc(Cl)c4)CC3)ccc21`: the Potency result was “inactive”. Still for that read-out and setting: in the case of `COc1ccc(Oc2ncc3nc(C)c(=O)n(-c4ccccc4)c3n2)cc1` it was “inactive”; in that of `CC(C)OC(=O)c1ccc(COc2ccc3ccc(=O)oc3c2)o1`, “inactive”; in that of `Cn1cccc1C(=O)N1CCC2(CC1)CN(c1cccc(-c3ccccc3)c1)C2`, “inactive”. Same read-out and setting: in the case of `Cc1nc2ccn(Cc3cccs3)c(=O)c2cc1C(=O)NCc1ccc(Cl)cc1` it was “inactive”; in that of `COc1ccc(-c2nc3ccccc3s2)cc1NC(=O)COc1ccccc1C`, “inactive”; in that of `O=c1c2sccc2nc(SCc2cc(=O)n3ccccc3n2)n1-c1ccc(Br)cc1`, “inactive”. On to `Cn1c(=O)oc2cc(S(=O)(=O)N3CCC(C(=O)Nc4ccc(OC(F)(F)F)cc4)CC3)ccc21`, for which the Potency result is “inactive”. The same measure, in the same setting: in the case of `COc1ccc(C(=O)/C=C/Nc2ccccn2)cc1` it was 8.91 µM (active); in that of `Cc1c(-c2cccc(NC(=O)C(C)(C)C)c2)nc2ncccn12`, “inactive”; in that of `COc1ccc(C(=O)N2CCC[C@@]3(CCN(C(=O)NC(C)C)C3)C2)cc1`, “inactive”. Regarding `CCCNC(=O)c1ccc(Cn2c(SCC(N)=O)nc3ccccc3c2=O)cc1`, the Potency result is “inactive”. On the same count and under the same terms, with `O=C(NCc1cccnc1)c1ccc(CS(=O)(=O)c2ccc(Br)cc2)o1` the entry was “inactive”. Still for that read-out and setting: in the case of `CCOC(=O)c1c(NC(=O)c2cc(-c3ccc(Cl)cc3)on2)sc2c1CCCC2` it was “inactive”; in that of `CCOC(=O)c1c(NC(=O)COc2cc(C)ccc2C(C)C)sc(C)c1C`, “inactive”; in that of `COc1ccccc1C(=O)Nc1c(C(=O)N(C)Cc2ccccc2)sc2nc(C)c(Cl)c(C)c12`, “inactive”. For the compound `Cc1cc(C)cc(OCC(=O)Nc2c(C(=O)c3ccccc3)oc3ccccc23)c1`, the Potency entry was “inactive”.

For `COC1C[C@@H](O[C@@H]2C(C)C(=O)OC(C)C(C)C(O)C(C)C(=O)[C@@]3(CO3)CC(C)C(OC3OC(C)CC(N(C)C)C3O)C2C)OC(C)[C@@H]1O` (some centres undefined), the Potency result is “inactive”. As to `Cc1ccc(CN2CCCn3nc(C(=O)NCc4ccccc4Cl)cc3C2=O)cc1`, the Potency result is “inactive”. On to `CCCCc1nnc(NC(=O)CSc2nc(N)cc(=O)[nH]2)s1`, for which the Potency entry was “inactive”. Consider `COc1ccc(Cl)cc1-n1c(CCC(=O)O)ccc1-c1ccc(C)cc1`, for which the Potency result was “inactive”. With `COC(=O)c1ccccc1C(=O)NCc1nc(N2CCCC2)c2cccc(C)c2n1`, the Potency result is “inactive”.

Take `CC(=O)Nc1cc(C(=O)NCc2ccc(F)cc2Cl)ccc1Sc1ccc(Cl)cc1`: the Potency result was “inactive”. The same measure, in the same setting: in the case of `O=c1cc(CN2CCN(S(=O)(=O)/C=C/c3ccccc3)CC2)c2ccc(O)cc2o1` it was “inactive”; in that of `c1ccc2c(NC3C4CC5CC(C4)CC3C5)nc(N3CCOCC3)nc2c1` (centres undefined), 25.1 µM (active); in that of `Cc1c(C(=O)Nc2cccc(Cl)c2)oc2ccc(S(=O)(=O)N3CCOCC3)cc12`, “inactive”. `Cc1nc(/N=C(\N)NC(=O)NC2CCCCC2)nc2ccccc12`: the Potency was 31.6 µM (active).

On to `CCN1CCN(C(=O)CCN2C(=O)c3ccccc3C2=O)CC1`, for which the Potency entry was “inactive”. As for `C=CCSSCC=C`, the Potency entry was “inactive”.

Consider `CC(=O)Nc1ccc(C(=O)Nc2nc(-c3cc(C)n(Cc4ccccc4)c3C)cs2)cc1`, for which the Potency is 22.4 µM (active). Regarding `COC(=O)c1ccccc1-c1cc(C)cc2c1OC(CNC(=O)C1CCOC1)C2` (centres undefined), the Potency result was “inactive”. `COC(=O)N1CCC[C@@]2(CCN(C(=O)NC(C)C)C2)C1`: the Potency result is “inactive”.

On to `C=C1O[C@@](CO)(n2cnc3c(N)ncnc32)[C@H](O)[C@@H]1O`, for which the Potency result is “inactive”.

Turning to `O=c1c(O)c(-c2ccc(O)cc2)oc2ccccc12`, the Potency result was “inactive”.

Turning to `O=C(Nc1cccc(F)c1)N1CC2(CCN(C(=O)c3csnn3)CC2)C1`, the Potency entry was “inactive”. For the compound `COc1ccccc1-c1ccc(C(=O)N(C)C(C)c2ccon2)c(N2CCN(c3ccccc3F)CC2)n1` (centres undefined), the Potency entry was “inactive”. Same read-out and setting: in the case of `Cn1c(-c2sccc2OCc2cccc(C(F)(F)F)c2)n[nH]c1=S` it was “inactive”; in that of `COC(=O)N1CCC2(CCCN(c3ccncc3)C2)CC1`, “inactive”. With `O=C(CSc1nccn1Cc1ccc(F)cc1)NCc1ccccc1`, the Potency entry is “inactive”. For the compound `CCN1C(=O)C(=Cc2c(C)n(CC(=O)NCC3CCCO3)c3ccccc23)C(=O)N(CC)C1=S` (centres undefined), the Potency was 25.1 µM (active). For `Cc1ccc(C)n1-c1nnc(N2CCC(C(=O)NCc3ccc(F)cc3)CC2)s1`, the Potency entry was “inactive”. As to `CCCNc1ncnc2c1c(-c1ccccc1)cn2-c1ccc(OCC)cc1`, the Potency result was “inactive”. As for `COc1ccc(CCNC(=O)C(=O)NCC(c2ccco2)S(=O)(=O)c2cccs2)cc1OC` (centres undefined), the Potency entry was “inactive”. Take `N[C@@H](C(=O)O)c1ccc(P(=O)(O)O)cc1`: the Potency entry is “inactive”.

Regarding `O=c1c2ccccc2nc(/C=C/c2ccco2)n1-c1ccccc1O`, the Potency entry is “inactive”. On to `Cc1ccc(-c2cn3cc([N+](=O)[O-])ccc3n2)cc1`, for which the Potency is 11.2 µM (active). Same read-out and setting: with `COc1ccc(CCNC(=O)CCn2c(=O)c3ccccc3n(CC(=O)NCC3CCCO3)c2=O)cc1OC` (centres undefined) the entry was “inactive”.

Take `COc1ccccc1CNc1ncnc2ccc(-c3c(C)noc3C)cc12`: the Potency result was “inactive”. Regarding `CN(C(=O)CN1CCN(c2cc(-c3ccc(OCc4ccccc4)cc3)ncn2)CC1)c1ccccc1`, the Potency was 25.1 µM (active).

In the case of `CCN(CCCNC(=O)CSc1cc(=O)n(C)c2cc(Cl)ccc12)c1cccc(C)c1`, the Potency entry is “inactive”.

With `Cc1ccc(C)c(N2CCN(C(=O)CCCCn3c(=O)[nH]c4ccccc4c3=O)CC2)c1`, the Potency is 20 µM (active). Consider `COc1ccc2[nH]cc(CCNc3ncnc4ccc(-c5ccc(C(=O)N(C)C)cc5)cc34)c2c1`, for which the Potency entry is “inactive”. For the compound `CC1CC[C@@]23CCC4(C)[C@@]5(C)CCC6C(C)(C)C(O)CC[C@@]6(C)C5C=C[C@@]4(OC2=O)C3C1C` (some centres undefined), the Potency result is “inactive”. `Cc1onc(-c2c(F)cccc2Cl)c1C(=O)Nc1cccc(S(=O)(=O)N2CCCCC2)c1`: the Potency result was “inactive”. Take `CCCCNS(=O)(=O)CCNCc1ccccc1OC`: the Potency result is “inactive”.

Turning to `CCc1ccc(-n2nnc(-c3nc(-c4ccccc4)no3)c2C)cc1`, the Potency result was “inactive”. For `O=C(Oc1cc(OC(=O)c2ccccc2)c2c(c1)OC(c1ccc(OC(=O)c3ccccc3)c(OC(=O)c3ccccc3)c1)[C@@H](OC(=O)c1ccccc1)C2)c1ccccc1` (some centres undefined), the Potency entry was “inactive”.

As for `Cc1ccc(S(=O)(=O)N2CCCc3cc(NS(=O)(=O)c4cc(C)ccc4C)ccc32)cc1`, the Potency entry is “inactive”. The same measure, in the same setting: in the case of `COC(C[C@@H]1O[C@@H]1C(=O)[C@H](C)OCc1ccccc1)OC` it was “inactive”; in that of `CCCCCCCCCCCCCCCC(=O)OC/C=C(C)/C=C/C=C(C)/C=C/C1=C(C)CCCC1(C)C`, “inactive”. Take `COc1ccc(C2Oc3c(I)c(OC)cc(OC)c3CC2O)cc1OC` (centres undefined): the Potency result is “inactive”. The same measure, in the same setting: with `COc1cc(CC(=O)Nc2nc(-c3ccc(F)c(F)c3)cs2)cc(OC)c1OC` the figure was 20 µM (active); with `COc1ccccc1-c1ccnc(-n2ncc(C(=O)NCCCN3CCOCC3)c2C)n1`, “inactive”. The same measure, in the same setting: in the case of `O=C(c1ccco1)N1CCC2(CC1)CCN(c1ncccn1)CC2` it was “inactive”.
